# PubChem BioAssay (EPA / NIEHS)
# Values joined by “and” are separate entries in the source; they are usually repeats but may differ in a detail not shown here. Identical values can stand only once. Some structures have more than one record in an assay (separate samples or runs), and their calls can disagree. Active and inactive are the calls of the source. The calls were made as follows: active = hit-call score of the fitted dose curve at least 0.9, where 1 is the maximum; inactive = score below 0.9.
# What was measured:
# [1] = ATG_M_32_CIS: Attagene CIS-FACTORIAL HepG2 Assay for M32 Transcription Factor (Internal Marker) (AID 2282949); details: HepG2 Attagene cis-factorial M32 reporter, mRNA; actives raise or lower the signal;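 also: background control marker of the multiplexed CIS panel rather than a real target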
# Outline: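 Fluorescent capillary electrophoresis peaks of HpaI-digested, FAM-labelled RT-PCR reporter products give the signal. Source: transiently transfected human liver HepG2 cells, 24 h after chemical dosing; bidirectional fitting against DMSO.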
# [2] = ATG_M_06_CIS: Attagene CIS-FACTORIAL HepG2 Assay for M06 Transcription Factor (Internal Marker) (AID 2282950); details: HepG2 Attagene CIS-FACTORIAL M06 internal marker reporter; actives raise or lower the signal
# Outline: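 HepG2 cells transiently transfected with cis-regulated multiple reporter transcription units were exposed to chemical for 24 h; reporter mRNA was quantified by RT-PCR, 6-FAM primer labelling, HpaI digestion and capillary electrophoresis, fitted bidirectionally against DMSO.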
# [3] = target: Hypoxia-inducible factor 1-alpha (Homo sapiens) (UniProt Q16665); experiment: ATG_HIF1a_CIS: Attagene CIS-FACTORIAL HepG2 Assay for human Hypoxia Inducible Factor 1 (HIF1A) (AID 2282951); details: HepG2 Attagene cis-factorial HIF1a reporter transcription; actives raise or lower the signal
# Chain of Hypoxia-inducible factor 1-alpha (Homo sapiens) (Q16665 whole entry, looked up): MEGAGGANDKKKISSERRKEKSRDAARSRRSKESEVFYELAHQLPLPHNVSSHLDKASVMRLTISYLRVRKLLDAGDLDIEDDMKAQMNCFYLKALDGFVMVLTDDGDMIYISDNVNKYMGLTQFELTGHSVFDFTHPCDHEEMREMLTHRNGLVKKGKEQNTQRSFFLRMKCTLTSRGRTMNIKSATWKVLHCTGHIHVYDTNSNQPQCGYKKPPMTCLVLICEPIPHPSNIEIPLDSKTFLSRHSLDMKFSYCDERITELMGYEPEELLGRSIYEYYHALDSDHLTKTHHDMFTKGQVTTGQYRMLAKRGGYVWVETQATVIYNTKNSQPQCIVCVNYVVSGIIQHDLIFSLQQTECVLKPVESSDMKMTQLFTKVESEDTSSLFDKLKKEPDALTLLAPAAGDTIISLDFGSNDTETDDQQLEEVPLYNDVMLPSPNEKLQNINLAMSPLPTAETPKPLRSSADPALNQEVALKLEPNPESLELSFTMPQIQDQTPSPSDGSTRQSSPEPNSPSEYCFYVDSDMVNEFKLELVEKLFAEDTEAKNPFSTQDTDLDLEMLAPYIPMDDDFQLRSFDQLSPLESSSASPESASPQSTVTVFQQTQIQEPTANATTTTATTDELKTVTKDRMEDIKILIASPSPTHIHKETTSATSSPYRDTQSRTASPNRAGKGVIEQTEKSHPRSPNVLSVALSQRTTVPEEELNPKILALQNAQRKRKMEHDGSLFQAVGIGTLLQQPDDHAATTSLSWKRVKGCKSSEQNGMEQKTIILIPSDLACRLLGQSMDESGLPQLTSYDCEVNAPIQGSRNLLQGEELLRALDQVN
# Outline: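 Measures endogenous transcription-factor activity through cis-regulated reporter mRNA in HepG2. Cells dosed 24 h; transcripts quantified by RT-PCR with 6-FAM-labelled products separated by capillary electrophoresis; DMSO serves as negative control.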
# [4] = target: Hepatocyte nuclear factor 6 (Homo sapiens) (UniProt Q9UBC0); experiment: ATG_HNF6_CIS: Attagene CIS-FACTORIAL HepG2 Assay for human Hepatocyte Nuclear Factor 6 (HNF6) (AID 2282952); details: HepG2 Attagene cis-factorial HNF6 reporter transcription; actives raise or lower the signal
# Chain of Hepatocyte nuclear factor 6 (Homo sapiens) (Q9UBC0 whole entry, looked up): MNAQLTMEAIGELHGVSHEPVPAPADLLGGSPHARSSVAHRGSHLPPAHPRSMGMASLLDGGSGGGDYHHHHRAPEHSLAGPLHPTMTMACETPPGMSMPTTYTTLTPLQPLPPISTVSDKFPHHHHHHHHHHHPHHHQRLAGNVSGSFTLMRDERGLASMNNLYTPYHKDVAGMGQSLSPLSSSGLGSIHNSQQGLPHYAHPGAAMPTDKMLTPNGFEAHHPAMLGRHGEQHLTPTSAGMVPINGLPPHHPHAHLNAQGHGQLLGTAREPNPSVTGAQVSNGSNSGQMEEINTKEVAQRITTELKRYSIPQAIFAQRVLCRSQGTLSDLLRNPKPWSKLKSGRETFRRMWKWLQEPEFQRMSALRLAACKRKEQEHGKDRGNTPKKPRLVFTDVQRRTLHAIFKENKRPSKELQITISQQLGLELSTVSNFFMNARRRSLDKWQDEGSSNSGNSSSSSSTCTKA
# Outline: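 HepG2 cells transiently transfected with cis-element-driven multiple reporter transcription units, dosed 24 h; reporter mRNA quantified by RT-PCR, FAM primer extension, HpaI digestion and capillary electrophoresis; bidirectional fit versus DMSO baseline.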
# [5] = target: Heat shock factor protein 1 (Homo sapiens) (UniProt Q00613); experiment: ATG_HSE_CIS: Attagene CIS-FACTORIAL HepG2 Assay for human Heat Shock Transcription Factor 1 (HSE) (AID 2282953); details: HepG2 HSE cis-reporter, Attagene RNA transcription; actives raise or lower the signal
# Chain of Heat shock factor protein 1 (Homo sapiens) (Q00613 whole entry, looked up): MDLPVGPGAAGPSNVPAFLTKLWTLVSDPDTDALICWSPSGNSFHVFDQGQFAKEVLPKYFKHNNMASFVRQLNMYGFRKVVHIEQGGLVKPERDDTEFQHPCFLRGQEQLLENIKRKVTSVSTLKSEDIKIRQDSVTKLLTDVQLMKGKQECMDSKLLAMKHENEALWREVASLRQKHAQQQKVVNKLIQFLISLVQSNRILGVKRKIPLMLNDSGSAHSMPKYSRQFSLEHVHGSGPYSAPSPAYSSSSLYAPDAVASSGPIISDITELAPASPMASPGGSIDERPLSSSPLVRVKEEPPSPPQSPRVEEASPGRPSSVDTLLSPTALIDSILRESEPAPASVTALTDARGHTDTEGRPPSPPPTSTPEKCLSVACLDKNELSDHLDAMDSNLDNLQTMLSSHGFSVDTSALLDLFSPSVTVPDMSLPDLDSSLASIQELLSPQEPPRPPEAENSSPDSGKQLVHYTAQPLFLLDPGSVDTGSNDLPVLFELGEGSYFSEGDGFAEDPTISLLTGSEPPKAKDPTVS
# Outline: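 HepG2 cells transiently transfected with multiple reporter transcription units under cis-regulatory promoter control, measuring endogenous transcription factor activity. After 24 h chemical exposure, reporter mRNA quantified by RT-PCR, fluorescent labelling, HpaI digestion and capillary electrophoresis; bidirectional fit versus DMSO.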
# [6] = ATG_PBREM_CIS: Attagene CIS-FACTORIAL HepG2 Assay for human Phenobarbital-responsive Enhancer Module (PBREM) (AID 2282955); details: HepG2 PBREM cis-reporter, Attagene multiplexed transcription; actives raise or lower the signal
# Outline: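 Fluorescence of labelled reporter cDNA fragments, resolved by capillary electrophoresis, gives mRNA induction in transfected HepG2 cells treated for 24 h; DMSO serves as negative control and baseline.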
# [7] = target: Paired box protein Pax-6 (Homo sapiens) (UniProt P26367); experiment: ATG_Pax6_CIS: Attagene CIS-FACTORIAL HepG2 Assay for human Paired Box 6 (PAX6) (AID 2282956); details: HepG2 CIS-FACTORIAL PAX6 reporter transcription, RNA readout; actives raise or lower the signal
# Chain of Paired box protein Pax-6 (Homo sapiens) (P26367 whole entry, looked up): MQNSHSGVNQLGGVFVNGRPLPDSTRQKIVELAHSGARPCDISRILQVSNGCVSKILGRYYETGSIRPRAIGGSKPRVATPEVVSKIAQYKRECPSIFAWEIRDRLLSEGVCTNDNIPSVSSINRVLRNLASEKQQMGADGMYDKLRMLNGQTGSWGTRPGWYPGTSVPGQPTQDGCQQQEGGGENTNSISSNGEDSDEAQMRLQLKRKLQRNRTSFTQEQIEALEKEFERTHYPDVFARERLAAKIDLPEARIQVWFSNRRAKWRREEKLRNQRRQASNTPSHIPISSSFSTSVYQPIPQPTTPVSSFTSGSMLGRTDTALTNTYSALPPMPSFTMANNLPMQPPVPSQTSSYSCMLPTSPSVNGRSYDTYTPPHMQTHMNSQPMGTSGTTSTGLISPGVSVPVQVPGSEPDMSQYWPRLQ
# Outline: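 HepG2 cells transiently transfected with cis-promoter-driven multiplexed reporter units sensing endogenous transcription factor activity; 24 h chemical exposure. Reporter mRNA quantified by RT-PCR, 6-FAM labelling, HpaI digestion and capillary electrophoresis; bidirectional fit versus DMSO baseline.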
# [8] = ATG_PXRE_CIS: Attagene CIS-FACTORIAL HepG2 Assay for human Pregnane X Receptor Element (PXRE) (AID 2282957); details: HepG2 Attagene CIS-FACTORIAL PXRE reporter, mRNA; actives raise or lower the signal
# Outline: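 HepG2 cells transiently transfected with cis-regulated multiple reporter transcription units; endogenous factor activity measured as reporter mRNA 24 h after dosing. RT-PCR, fluorescent primer extension, HpaI digestion, capillary electrophoresis; bidirectional fit versus DMSO baseline.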
# [9] = ATG_RORE_CIS: Attagene CIS-FACTORIAL HepG2 Assay for human RAR-related Orphan Receptor Element (RORE) (AID 2282959); details: HepG2 Attagene cis-factorial RORE reporter, mRNA; actives raise or lower the signal
# Outline: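 Cells were HepG2 carrying transfected cis-regulated reporter constructs, dosed for 24 hours. Total RNA was reverse-transcribed and reporter cDNA amplified, fluorescently labeled and sized by capillary electrophoresis. Activity was fitted bidirectionally relative to DMSO.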
# [10] = ATG_Sox_CIS: Attagene CIS-FACTORIAL HepG2 Assay for human SRY-box transcription factor (SOX) (AID 2282960); details: HepG2 Attagene cis-factorial SOX reporter, mRNA; actives raise or lower the signal
# Outline: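 Transient MRTU transfection of HepG2; 24 h compound incubation; TriZol RNA, oligo(dT) RT, PCR, 6-FAM primer extension, HpaI cut, CE. Bidirectional fit, DMSO = baseline.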
# [11] = target: Transcription factor Sp1 (Homo sapiens) (UniProt P08047); experiment: ATG_Sp1_CIS: Attagene CIS-FACTORIAL HepG2 Assay for human Specificity Protein 1 (Sp1) (AID 2282961); details: HepG2 Sp1 cis-reporter transcription, actives raise or lower the signal
# Chain of Transcription factor Sp1 (Homo sapiens) (P08047 whole entry, looked up): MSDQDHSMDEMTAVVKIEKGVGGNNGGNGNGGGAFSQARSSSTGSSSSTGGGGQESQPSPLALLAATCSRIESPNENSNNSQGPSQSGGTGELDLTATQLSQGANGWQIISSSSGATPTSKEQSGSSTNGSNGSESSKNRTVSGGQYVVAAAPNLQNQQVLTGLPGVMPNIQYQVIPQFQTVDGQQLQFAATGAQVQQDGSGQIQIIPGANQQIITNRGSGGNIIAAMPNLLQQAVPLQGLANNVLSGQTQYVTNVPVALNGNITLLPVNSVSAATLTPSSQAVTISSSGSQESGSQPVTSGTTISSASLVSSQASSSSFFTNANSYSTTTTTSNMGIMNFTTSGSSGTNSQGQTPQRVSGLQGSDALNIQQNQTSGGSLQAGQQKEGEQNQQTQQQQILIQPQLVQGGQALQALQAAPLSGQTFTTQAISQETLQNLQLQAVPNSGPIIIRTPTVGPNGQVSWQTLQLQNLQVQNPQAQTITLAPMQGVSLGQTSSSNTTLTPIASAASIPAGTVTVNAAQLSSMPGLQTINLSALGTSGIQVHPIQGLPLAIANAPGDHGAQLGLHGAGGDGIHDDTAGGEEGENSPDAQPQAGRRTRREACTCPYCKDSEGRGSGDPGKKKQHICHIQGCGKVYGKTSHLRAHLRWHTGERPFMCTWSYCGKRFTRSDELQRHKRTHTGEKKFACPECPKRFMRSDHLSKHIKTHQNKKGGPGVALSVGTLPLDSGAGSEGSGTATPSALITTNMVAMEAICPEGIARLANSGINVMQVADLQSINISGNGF
# Outline: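 Endogenous Sp1 activity was gauged in human liver HepG2 cells bearing transfected reporter units under a cis-regulating promoter. After 24 h dosing, reporter mRNA was quantified by RT-PCR with capillary electrophoresis, and activity fitted bidirectionally versus DMSO.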
# [12] = target: Signal transducer and activator of transcription 3 (Homo sapiens) (UniProt P40763); experiment: ATG_STAT3_CIS: Attagene CIS-FACTORIAL HepG2 Assay for human Signal Transducer and Activator of Transcription 3 (STAT3) (AID 2282963); details: HepG2, Attagene cis-factorial STAT3 reporter transcription; actives raise or lower the signal
# Chain of Signal transducer and activator of transcription 3 (Homo sapiens) (P40763 whole entry, looked up): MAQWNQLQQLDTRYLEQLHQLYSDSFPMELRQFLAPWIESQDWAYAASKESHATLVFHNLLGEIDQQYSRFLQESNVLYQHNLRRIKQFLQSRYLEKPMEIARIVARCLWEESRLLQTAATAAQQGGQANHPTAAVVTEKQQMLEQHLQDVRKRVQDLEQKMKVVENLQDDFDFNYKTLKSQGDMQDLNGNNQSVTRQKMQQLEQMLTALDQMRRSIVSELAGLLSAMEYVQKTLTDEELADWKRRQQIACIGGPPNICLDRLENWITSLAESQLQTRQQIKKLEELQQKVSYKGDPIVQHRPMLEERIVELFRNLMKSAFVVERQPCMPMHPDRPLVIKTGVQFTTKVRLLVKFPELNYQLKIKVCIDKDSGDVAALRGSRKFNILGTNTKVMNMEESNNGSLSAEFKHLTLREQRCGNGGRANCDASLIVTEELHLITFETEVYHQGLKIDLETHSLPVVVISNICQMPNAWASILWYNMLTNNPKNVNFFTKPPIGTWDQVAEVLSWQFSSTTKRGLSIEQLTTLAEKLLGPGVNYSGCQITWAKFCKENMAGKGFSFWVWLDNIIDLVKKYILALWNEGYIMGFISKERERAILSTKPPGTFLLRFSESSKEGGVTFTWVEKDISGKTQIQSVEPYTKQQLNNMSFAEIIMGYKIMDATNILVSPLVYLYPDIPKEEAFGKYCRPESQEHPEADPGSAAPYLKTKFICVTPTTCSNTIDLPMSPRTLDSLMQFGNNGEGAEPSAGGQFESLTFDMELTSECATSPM
# Outline: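 HepG2 cells transiently transfected with multiple cis-element-driven reporter units report endogenous transcription factor activity. After 24 h compound exposure, reporter mRNA is measured by RT-PCR, 6-FAM labelling, HpaI digestion and capillary electrophoresis. Fitted bidirectionally versus DMSO.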
# [13] = ATG_TA_CIS: Attagene CIS-FACTORIAL HepG2 Assay for human TA Basal Promoter (AID 2282964); details: HepG2 Attagene CIS-factorial TA basal promoter reporter; actives raise or lower the signal
# Outline: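 HepG2 cells transiently transfected with multiplexed cis-promoter reporter units, dosed 24 h. Reporter mRNA measured by RT-PCR, 6-FAM labelling, HpaI digestion and capillary electrophoresis; bidirectional fit versus DMSO baseline, serving as background control.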
# [14] = ATG_TCF_b_cat_CIS: Attagene CIS-FACTORIAL HepG2 Assay for human T-Cell-Factor with beta-catenin (TCF/b-cat) (AID 2282965); details: HepG2 TCF/beta-catenin cis-reporter transcription, actives raise or lower the signal
# Outline: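 Cells of the HepG2 line carry transiently transfected reporter units whose promoters respond to endogenous factors. Twenty-four hours post-dosing, reporter mRNA induction is measured by fluorescent RT-PCR and capillary electrophoresis, with DMSO as baseline.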
# [15] = ATG_VDRE_CIS: Attagene CIS-FACTORIAL HepG2 Assay for human Vitamin D Receptor Element (VDRE) (AID 2282968); details: HepG2 VDRE cis-reporter transcription, actives raise or lower the signal
# Outline: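 Transiently transfected HepG2 cells carrying cis-regulated reporter transcription units were exposed for 24 h. Reporter mRNA was measured by RT-PCR with fluorescent labelling and capillary electrophoresis, and fitted in both directions against DMSO.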
# [16] = ATG_MRE_CIS: Attagene CIS-FACTORIAL HepG2 Assay for human Metal Responsive Element (MRE) (AID 2282954); details: HepG2 MRE cis-reporter transcription, Attagene multiplex; actives raise or lower the signal
# Outline: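 HepG2 cells transiently transfected with cis-element-driven reporter units; mRNA measured 24 h after dosing. Reporter transcripts quantified by RT-PCR, FAM labelling, HpaI digestion and capillary electrophoresis; bidirectional fit versus DMSO.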
# [17] = ATG_PPRE_CIS: Attagene CIS-FACTORIAL HepG2 Assay for human Peroxisome Proliferator-activated Response Element (PPRE) (AID 2282958); details: HepG2 PPRE cis-element reporter, Attagene transcription factor profiling; actives raise or lower the signal
# Outline: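 Cells are first transfected transiently with the multiplexed reporter library, then dosed for 24 h. Total RNA is reverse-transcribed, amplified, fluorescently end-labeled and HpaI-cut before capillary electrophoresis; activity is fitted bidirectionally against DMSO controls.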
# [18] = ATG_SREBP_CIS: Attagene CIS-FACTORIAL HepG2 Assay for human Sterol Regulatory Element Binding (SREBP) (AID 2282962); details: HepG2 Attagene cis-factorial SREBP reporter, mRNA; actives raise or lower the signal
# Outline: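 HepG2 cells transiently transfected with multiplexed cis-promoter reporter units sensing endogenous transcription factors; reporter mRNA measured 24 h after dosing by RT-PCR, 6-FAM labeling, HpaI digestion and capillary electrophoresis. Bidirectional fit versus DMSO.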
# [19] = ATG_TAL_CIS: Attagene CIS-FACTORIAL HepG2 Assay for human TAL Basal Promoter (AID 2282966); details: HepG2 Attagene cis-factorial TAL promoter reporter; actives raise or lower the signal;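 also: background control endpoint measuring basal TAL promoter reporter mRNA not a specific factor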
# Outline: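 HepG2 cells were transiently transfected with promoter-driven multiplexed reporter units and dosed for 24 h. Reporter mRNA was measured by RT-PCR with capillary electrophoresis fluorescence; bidirectional fits used DMSO as baseline, serving as a background control.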
# [20] = ATG_TGFb_CIS: Attagene CIS-FACTORIAL HepG2 Assay for human Transforming Growth Factor (TGF) (AID 2282967); details: HepG2 Attagene CIS TGFb reporter, mRNA transcription; actives raise or lower the signal
# Outline: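 HepG2 cells transiently transfected with cis-promoter-driven multiplexed reporter units; 24 h compound exposure. Reporter mRNA measured by RT-PCR, 6-FAM labeling, HpaI digestion and capillary electrophoresis; bidirectional fit versus DMSO baseline.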
compound,measurement,setting,value
CC(C)(C)c1ccc(O)c(O)c1,outcome,[1],inactive
same,outcome,[2],inactive
same,AC50,[3],26.1 µM (active) and 25.9 µM (active) and 25.5 µM (active)
same,outcome,[3],inactive
same,outcome,[4],inactive
same,AC50,[5],133 µM (active) [middle of 5 runs]
same,outcome,[6],inactive
same,AC50,[7],99.1 µM (active) and 57.3 µM (active)
same,outcome,[7],inactive
same,AC50,[8],2.45 µM (active) [middle of 5 runs]
same,AC50,[9],45.8 µM (active) and 27.9 µM (active) and 54.2 µM (active)
same,outcome,[9],inactive
same,outcome,[10],inactive
same,outcome,[11],inactive
same,outcome,[12],inactive
same,outcome,[13],inactive
same,outcome,[14],inactive
same,AC50,[15],4.28 µM (active) [middle of 5 runs]
CCCCCCCCCCCC[N+](C)(C)Cc1ccccc1,AC50,[1],20.3 µM (active)
same,outcome,[1],inactive
same,outcome,[2],inactive
same,outcome,[3],inactive
same,AC50,[4],17.6 µM (active)
same,outcome,[4],inactive
same,AC50,[5],18.7 µM (active)
same,outcome,[5],inactive
same,outcome,[16],inactive
same,outcome,[6],inactive
same,outcome,[7],inactive
same,outcome,[8],inactive
same,outcome,[17],inactive
same,outcome,[10],inactive
same,AC50,[11],6.43 µM (active)
same,outcome,[11],inactive
same,outcome,[18],inactive
same,outcome,[12],inactive
same,AC50,[13],17.7 µM (active)
same,outcome,[13],inactive
same,outcome,[14],inactive
same,outcome,[19],inactive
same,outcome,[20],inactive
same,AC50,[15],13.2 µM (active)
same,outcome,[15],inactive
C=CC(=C)CC/C=C(\C)CCC=C(C)C,outcome,[1],inactive
same,outcome,[2],inactive
same,outcome,[3],inactive
same,outcome,[4],inactive
same,outcome,[5],inactive
same,outcome,[16],inactive
same,outcome,[6],inactive
same,outcome,[7],inactive
same,AC50,[8],3.39 µM (active)
same,outcome,[17],inactive
same,outcome,[9],inactive
same,outcome,[10],inactive
same,outcome,[11],inactive
same,outcome,[18],inactive
same,outcome,[12],inactive
same,outcome,[13],inactive
same,outcome,[14],inactive
same,outcome,[19],inactive
same,outcome,[20],inactive
same,AC50,[15],6.84 µM (active)
CNNCc1ccc(C(=O)NC(C)C)cc1,outcome,[1],inactive
same,outcome,[2],inactive
same,outcome,[3],inactive
same,outcome,[4],inactive
same,outcome,[5],inactive
same,outcome,[16],inactive
same,outcome,[6],inactive
same,outcome,[7],inactive
same,AC50,[8],25.7 µM (active)
same,outcome,[8],inactive
same,outcome,[17],inactive
same,outcome,[10],inactive
same,outcome,[11],inactive
same,outcome,[12],inactive
same,outcome,[13],inactive
same,outcome,[14],inactive
same,outcome,[19],inactive
same,outcome,[20],inactive
same,outcome,[15],inactive
CCN(CCC#N)c1ccccc1,outcome,[1],inactive
same,outcome,[2],inactive
same,outcome,[3],inactive
same,outcome,[4],inactive
same,outcome,[5],inactive
same,outcome,[16],inactive
same,outcome,[6],inactive
same,outcome,[7],inactive
same,AC50,[8],39.6 µM (active)
same,outcome,[17],inactive
same,outcome,[9],inactive
same,outcome,[10],inactive
same,outcome,[11],inactive
same,outcome,[18],inactive
same,outcome,[12],inactive
same,outcome,[13],inactive
same,outcome,[14],inactive
same,outcome,[19],inactive
same,outcome,[20],inactive
same,outcome,[15],inactive
CC=O,outcome,[1],inactive
same,outcome,[2],inactive
same,outcome,[3],inactive
same,outcome,[4],inactive
same,outcome,[5],inactive
same,outcome,[16],inactive
same,outcome,[6],inactive
same,outcome,[7],inactive
same,outcome,[8],inactive
same,outcome,[17],inactive
same,outcome,[9],inactive
same,outcome,[10],inactive
same,outcome,[11],inactive
same,outcome,[18],inactive
same,outcome,[12],inactive
same,outcome,[13],inactive
same,outcome,[14],inactive
same,outcome,[19],inactive
same,outcome,[20],inactive
same,outcome,[15],inactive
